The results in this text go back to PubChem BioAssay AID1321 (The Scripps Research Institute Molecular Screening Center, 2008).

Among all 220,000 compounds or so, about 2,600 (1.2%) were called active.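 The calls were made as follows: active = activation above the mean of all tested compounds plus 3 SD, set per screening run (cut at about 8.8% in these data); inactive = the rest.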 Shown is part of a subset that was picked to be rich in actives.

The test concerns the target Wee1-like protein kinase (Homo sapiens) (UniProt P30291). Briefly: compounds stabilizing Wee1-luciferase fusion – cell-based, HeLa, Wee1K328M-luciferase, luminescence, primary screen (AID 1321).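 Also: cells exposed to compound for 20 h before luminescence read; 0% = DMSO alone and 100% = MG132 at 30 µM.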 The settings on record: HeLa Luc-Wee1K328M stability, at 5 µM, stronger effect = higher value, 100% = proteasome inhibitor MG132 effect.
`CCNc1nc(Oc2ccc(C(=O)OC)cc2)nc(N2CCOCC2)n1`: the reporter increase was 1.78% (inactive). Take `O=C(NC(=S)Nc1cccc2c(O)cccc12)c1cccc(Br)c1`: the reporter increase is -1.09% (inactive). As to `CCCc1c(C(=O)O)cnn1-c1ccc(Cl)cc1`, the reporter increase is 1.14% (inactive). Then `CCOc1ccc(CN(Cc2ccco2)C(c2cccs2)c2nnnn2C(C)(C)C)cc1` (stereo unspecified), with 9.99% (active); and `CCOc1ccccc1C1C(C(=O)OC)=CN(C)C=C1C(=O)OC`, with -2.5% (inactive); and `O=C(O)C(NS(=O)(=O)c1cccc2nsnc12)c1ccccc1` (stereo unspecified), with -0.72% (inactive).

`O=C(CSc1nnc(-c2cccs2)n1-c1ccccc1)N1CCN(C(=O)c2ccco2)CC1`: the reporter increase is -2.17% (inactive). Then `COc1ccc(-c2noc(CN(C)S(=O)(=O)c3ccc(C)cc3)n2)cc1`, with -2.95% (inactive); and `CCc1ccc[n+](-c2nc([O-])sc2C=O)c1`, with 10.2% (active). Then `COC(=O)C1=C(N)Oc2cc(C)[nH]c(=O)c2C1c1ccc(Cl)cc1` (stereo unspecified), with -0.92% (inactive).

On to `Cc1cc(C)c2c(n1)nn1c(N3CCN(c4cccc(Cl)c4)CC3)cc(C)nc21`, for which the reporter increase is 14.1% (active). The result for `O=C(COC(=O)c1cc(S(=O)(=O)N2CCCCC2)ccc1Cl)NCc1ccco1` reads 5.36% (inactive); that for `NC(=S)N/N=C/c1ccc([N+](=O)[O-])cc1`, -3.91% (inactive); that for `CCOc1ccc(-n2cnc3c(=O)[nH]c(N)nc32)cc1`, -1.45% (inactive).

With `Cc1ccc2nc3n(c(=O)c2c1)CCC3`, the reporter increase is 12.8% (active). As for `O=S(=O)(NCc1cccnc1)c1ccc(Br)s1`, the reporter increase was 3.49% (inactive). Take `CC(C)N(C(=O)c1ccc(-c2ccccc2F)cc1)C(C)C`: the reporter increase is 1.6% (inactive). With `O=C(O)C#Cc1cccc2ccccc12`, the reporter increase was 6.16% (inactive).

Regarding `O=C(CN1CCSCC1)N/N=C/c1ccc(Cl)cc1`, the reporter increase is 2.89% (inactive). For `CN(C)S(=O)(=O)c1cccc(NC(=S)N/N=C/C(=O)c2ccccc2)c1`, the reporter increase was -1.91% (inactive).

`Cc1cc(C)nc(NC(=O)/C=C/c2ccc(Cl)cc2)n1`: the reporter increase is -2.67% (inactive). As to `CCOC(=O)c1cc(NC(=O)c2cccnc2)cc(C(=O)OCC)c1`, the reporter increase was -1.21% (inactive). Take `COc1ccc(O)c(C(=O)c2cnc3c(c2)c(-c2ccc(F)cc2)c(C#N)c(=O)n3C)c1`: the reporter increase is 9.71% (active).

Consider `Nc1nc(O)c(CC(=O)O)s1`, for which the reporter increase is -1.29% (inactive). Then `Cc1cc(C(=O)NNC(=S)Nc2ccccc2C)cs1`, with 10.1% (active); and `Nc1cccc(S(=O)(=O)Nc2ccc(SC(F)F)cc2)c1`, with -0.8% (inactive); and `Clc1ccc(CSc2nnc3c(n2)[nH]c2ccccc23)cc1`, with 4.2% (inactive). Turning to `O=S(=O)(Nc1ncccn1)c1ccc(NS(=O)(=O)c2cccc(Cl)c2Cl)cc1`, the reporter increase was 9.1% (active).

Consider `Cc1ncn2cc(-c3ccc(Cl)cc3Cl)[nH]c(=O)c12`, for which the reporter increase is -1.11% (inactive). `COc1cccc(N(CC(=O)Nc2cccc(F)c2)S(C)(=O)=O)c1`: the reporter increase was 8.9% (active). The result for `CCCCOc1ccc(CON(C(C)=O)C(C)=O)cc1Cl` reads -0.35% (inactive). The result for `Cc1nnsc1C(=O)N/N=C/c1ccccc1Cl` reads 2.61% (inactive); that for `COc1ccccc1-n1cn[nH]c1=S`, -1.47% (inactive); that for `O=C(O)Cc1csc(NC(=O)CSc2nnnn2-c2ccc(O)cc2)n1`, -2.13% (inactive). The result for `COc1ccc(/C=N/NC(=O)CNC(=O)c2ccc(S(=O)(=O)N3CCCC3)cc2)c(OC)c1` reads 0.74% (inactive); that for `COc1c(N2CCN(C(=S)Nc3ccccc3F)C(C)C2)c(F)cc2c(=O)c(C(=O)O)cn(C3CC3)c12` (stereo unspecified), -0.39% (inactive).

Regarding `COC(=O)c1sccc1NN1C(=O)c2ccccc2C1=O`, the reporter increase is -2.49% (inactive). Then `Cc1nc2sc3c(c2c(=O)n1NC(=O)CCl)CCCC3`, with 1.1% (inactive). Then `O=C(NNc1ccccc1Cl)C(O)(c1cccc(C(F)(F)F)c1)c1cccc(C(F)(F)F)c1`, with 16.5% (active); and `Cc1ccc(Cc2cnc(NC(=O)/C(C#N)=C/c3ccc(-c4cccc([N+](=O)[O-])c4)o3)s2)cc1`, with -0.97% (inactive). Take `CCC(C(=O)OCC(=O)Nc1ccccc1-c1ccccc1)c1ccccc1` (stereo unspecified): the reporter increase was 3.65% (inactive). Then `O=C(NNS(=O)(=O)Cc1ccccc1)c1ccc([N+](=O)[O-])cc1`, with -1.88% (inactive). On to `O=C(NCC1CCCO1)c1ccccc1-c1nc(-c2ccccc2Cl)no1` (stereo unspecified), for which the reporter increase was -0.52% (inactive). Consider `COc1ccc(-c2csc(NC3OC(=O)c4ccccc43)n2)cc1` (stereo unspecified), for which the reporter increase was 1.6% (inactive). Regarding `CC12C(=O)N(c3ccccc3)C(=O)C1C(c1ccccc1)N1CCCN12` (stereo unspecified), the reporter increase is 1.06% (inactive). The result for `Cc1ccc(NC(=O)CS(=O)CC(=O)N(c2ccccc2)C(C)C(=O)NC2CCCC2)cc1` (stereo unspecified) reads 10.2% (active). The result for `CCS(=O)(=O)N1CCC(C(=O)N2CCN(c3ccccc3)CC2)CC1` reads -1.23% (inactive); that for `Cc1cc(C)nc(SCc2cn3c(C)cc(C)nc3n2)n1`, 1.99% (inactive); that for `COc1cc(C(=O)Nn2c(O)c(C3=c4ccccc4=NC3=O)sc2=S)ccc1O`, -2.51% (inactive). `COc1cccc(-c2nnc(SCCOc3ccc4c(C)cc(=O)oc4c3)o2)c1`: the reporter increase is 9.51% (active).

As to `Cc1cccc(-[n+]2c(-c3cccc(Br)c3)[nH]c3nc4ccccc4nc32)c1`, the reporter increase is 1.73% (inactive). Then `COc1cc(N2C(=O)CC3(CCCC3)CC2=O)cc(OC)c1OC`, with -3.15% (inactive); and `CN(CC(=O)Nc1cccc(F)c1)CC(=O)Nc1cccc([N+](=O)[O-])c1`, with 3.36% (inactive). In the case of `O=C(CSc1nc2[nH]ncc2c(=O)n1-c1ccccc1)N1CCCc2ccccc21`, the reporter increase is -1.42% (inactive).

As for `Cc1ccc2c(Cl)c(C(=O)NCCCn3ccnc3)sc2c1`, the reporter increase is 18.1% (active).

`O=C(COc1ccccc1Cl)Nc1ccc(C(=O)c2ccc(C(=O)O)cc2)cc1`: the reporter increase was -1.08% (inactive). `CN1CCN(CC(=O)Nc2sc3c(c2C#N)CCC(C(C)(C)C)C3)CC1` (stereo unspecified): the reporter increase was 16.5% (active). The result for `CC1CC(NC(=O)/C(C#N)=C/c2ccc[nH]2)CC(C)(C)C1` (stereo unspecified) reads 1.3% (inactive). Consider `N#Cc1ccc(Oc2ccc(C(F)(F)F)cc2NC(=O)c2ccc(F)cc2)cc1`, for which the reporter increase was 2.35% (inactive). Then `COC(=O)CN(C(=S)Nc1ccc(Cl)cc1)C1CC(=O)N(c2ccc(OC)cc2)C1=O` (stereo unspecified), with 0.7% (inactive); and `Cc1ccc(/C=N/NC(=O)CSc2ccccn2)o1`, with 3.47% (inactive). As to `CC(C)Oc1ccc(C(=O)NC(C)(C)CO)cc1`, the reporter increase is -0.33% (inactive). For `CCn1c(SCC(=O)N/N=C/c2ccccc2OCC(=O)O)nnc1-c1ccc(C(C)(C)C)cc1`, the reporter increase was 0.66% (inactive). The result for `C/C=C/c1ccc(OCCOc2ccc(C=O)cc2OC)c(OC)c1` reads 0.41% (inactive). Then `C=CCn1c(=S)sc2c(=O)[nH]c(C)nc21`, with 9.98% (active); and `Nc1c(-c2ccc(F)cc2)cnc2ncnn12`, with -2.59% (inactive). The result for `CN(CC(O)COc1ccc(S(=O)(=O)N2CCOCC2)cc1Cl)C1CCCCC1` (stereo unspecified) reads -3.05% (inactive); that for `CCN(CC)CCNC(=O)c1ccc(NC(=O)c2c(F)cccc2Cl)cc1`, 1.18% (inactive). Take `COCCn1c(=O)[nH]c(=O)c2cc(C(=O)c3cc(OC)ccc3O)cnc21`: the reporter increase was 0.11% (inactive). The result for `CCn1c2ccccc2c2cc(NC(=O)COC(=O)c3cc(S(=O)(=O)N4CCCCC4)ccc3Cl)ccc21` reads 11.6% (active). Then `COc1ccc(CCNC(=O)C(=O)NCC2CCNCC2)cc1OC`, with -1.92% (inactive).

In the case of `COCCCNC(=S)NC(=O)c1ccccc1`, the reporter increase is 1.37% (inactive). Take `O=C(NCc1ccccn1)Nc1ccc(F)cc1`: the reporter increase was 3.54% (inactive). For `Cc1cccc(NC(=O)Nc2ccc3c(c2)OCO3)n1`, the reporter increase was 5.09% (inactive). Then `CSc1nc(-c2ccco2)nn1C(=O)c1ccccc1Cl`, with -1.69% (inactive); and `COc1ccc(CS(=O)/C(Cl)=C(/Cl)C(=O)Nc2ccc(OC)nc2)cc1` (stereo unspecified), with 17.4% (active); and `CC(OC(=O)c1ccc(NS(=O)(=O)c2ccc3[nH]c(=O)[nH]c3c2)cc1)C(=O)Nc1cccc(Cl)c1Cl` (stereo unspecified), with 24.1% (active). The result for `Cc1ccc(/C=N/NC(=S)NC2CCCCC2)o1` reads 3.18% (inactive); that for `COc1ccccc1N1CCN(C(=O)c2cn(-c3ccccc3)nc2-c2cccnc2)CC1`, -0.84% (inactive); that for `O=C1NC(=Nc2ccc(Cl)cc2)SC1Cc1cccc(Cl)c1Cl` (stereo unspecified), -1.02% (inactive).

As to `COc1ccc(-c2noc(-c3ccc(C)cc3)n2)cc1`, the reporter increase is -0.18% (inactive). On to `O=C(CCCCCN1C(=O)c2cccc3cccc(c23)C1=O)NCc1ccco1`, for which the reporter increase is -0.37% (inactive). Consider `Cc1cc(=O)[nH]c(N/N=C/c2ccc3c(c2)OCCO3)n1`, for which the reporter increase was 3.95% (inactive). Consider `COc1cc(/C=N\Nc2nc(-c3cccs3)c(NC(C)=O)s2)ccc1O`, for which the reporter increase was -1.53% (inactive).

As for `COc1ccc(CCNS(=O)(=O)c2ccc(C(=O)NCc3ccco3)cc2)cc1OC`, the reporter increase was -0.79% (inactive). Then `COc1ccc(CC(=O)n2nc(-c3cccnc3)nc2N)cc1`, with 9.39% (active). The result for `Cc1ccc(-c2nc(SCC(=O)Nc3ccccc3OC(F)F)c3c(C)c(C(=O)O)sc3n2)cc1` reads -1.68% (inactive); that for `CCOc1ccccc1NC(=O)C1CCN(S(=O)(=O)c2c(C)nn(C)c2C)CC1`, -1.78% (inactive); that for `Cc1ccc(S(=O)(=O)/N=C(/NC(=S)Nc2c(C)n(C)n(-c3ccccc3)c2=O)c2ccccc2)cc1`, -0.69% (inactive).

As to `CC(=O)Nc1ccc(-c2csc(NC(=O)Nc3ccccc3)n2)cc1`, the reporter increase was 16.9% (active). Then `CCOc1cc2[nH]c(=S)n(Cc3ccc(C(=O)NCCOC)cc3)c(=O)c2cc1OCC`, with -1.62% (inactive). For the molecule `c1c2c(cc3sc(N4CCCCC4)nc13)OCCO2`, the reporter increase is -3.23% (inactive). As for `CCOC(=O)COc1ccc([N+](=O)[O-])cc1`, the reporter increase was -1.98% (inactive). Regarding `COc1ccc(CCNC(=O)C(=O)Nc2ccc3nc4n(c(=O)c3c2)CCCCC4)cc1OC`, the reporter increase was 1.04% (inactive). The result for `Cc1cc(O)c(NC(=O)c2ccc(C)c([N+](=O)[O-])c2)cc1C` reads 2.32% (inactive); that for `O=C(CSc1nnnn1-c1ccc(O)cc1)c1ccc(F)cc1`, -3.92% (inactive); that for `Cn1c(SCC(=O)N/N=C/c2ccc(O)c(O)c2)nc2ccccc21`, 3.18% (inactive). Regarding `COC(=O)c1c(C)oc(C)c1S(=O)(=O)Nc1ccc(C(C)C)cc1`, the reporter increase is -0.82% (inactive).

With `Cc1cc(C(=O)CSc2nc(N)cc(=O)[nH]2)c(C)n1Cc1ccco1`, the reporter increase is 2.39% (inactive). For `O=C(CSc1nnc2n1CCCN2)c1ccccc1`, the reporter increase was 1.24% (inactive).

As to `Brc1ccc2nc(N3CCCC3)sc2c1`, the reporter increase was 18.3% (active).
